Assay [1] in a line: qHTS assay to identify small molecule antagonists of the thyroid receptor (TR) signaling pathway (AID 743065). Note: nearly all actives have a fitted effect of over 55% in size. In short, it runs like this:
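GH3.TRE-Luc rat pituitary cells carrying two TR response elements driving luciferase were plated for 4 h, given compound plus 1 nM T3 (final), and incubated 23.5 h at 37 C. ONE-Glo luminescence measured reporter inhibition; CellTiter-Fluor fluorescence tracked cytotoxicity.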
(In qHTS, concentration-response curves come from the screen itself.)

Assay [2] concerns thyroid hormone receptor (rat, GH3 cells). The assay is described as follows: qHTS assay to identify small molecule agonists of the thyroid receptor (TR) signaling pathway (AID 743066; calls by dose curve).
The target of assay [3] is Estrogen receptor (Homo sapiens) (UniProt P03372). The assay is described as follows: qHTS assay to identify small molecule antagonists of the estrogen receptor alpha (ER-alpha) signaling pathway (AID 743069; active = well fitted curve in the direction sought with a large enough effect in the signal ratio in the repeat runs, not every such curve was filed as active; the % refers to the signal ratio). A digest of the protocol: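 Estradiol-stimulated ER-alpha-UAS-bla HEK293 cells, 18 hr compound exposure at 37C. LiveBLAzer B/G substrate, 2 hr RT, fluorescence read.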
Chain of Estrogen receptor (Homo sapiens) (P03372 whole entry, looked up): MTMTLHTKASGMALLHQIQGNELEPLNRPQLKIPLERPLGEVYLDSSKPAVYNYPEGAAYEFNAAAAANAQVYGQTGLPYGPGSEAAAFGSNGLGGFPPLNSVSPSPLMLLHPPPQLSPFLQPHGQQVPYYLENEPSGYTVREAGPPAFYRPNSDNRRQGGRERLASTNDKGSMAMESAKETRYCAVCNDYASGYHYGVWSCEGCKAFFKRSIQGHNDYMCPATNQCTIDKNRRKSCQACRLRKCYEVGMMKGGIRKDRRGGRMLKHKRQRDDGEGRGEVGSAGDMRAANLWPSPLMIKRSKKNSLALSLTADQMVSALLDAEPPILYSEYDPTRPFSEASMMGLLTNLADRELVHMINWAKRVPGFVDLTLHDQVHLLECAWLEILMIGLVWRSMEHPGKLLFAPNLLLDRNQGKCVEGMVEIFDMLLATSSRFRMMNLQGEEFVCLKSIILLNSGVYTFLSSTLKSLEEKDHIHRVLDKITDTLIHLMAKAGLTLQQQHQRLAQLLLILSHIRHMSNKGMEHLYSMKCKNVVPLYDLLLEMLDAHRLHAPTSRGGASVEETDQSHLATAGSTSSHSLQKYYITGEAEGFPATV

Assay [4] shares this target. The assay is described as follows: qHTS assay to identify small molecule agonists of the estrogen receptor alpha (ER-alpha) signaling pathway (AID 743075; calls by dose curve;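 note: HEK293 GripTite cells with ER-alpha and UAS-driven beta-lactamase reporter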; note: potency is the fitted concentration of half-maximal effect).
The target is the same in assay [5]. The assay is described as follows: qHTS assay to identify small molecule agonists of the estrogen receptor alpha (ER-alpha) signaling pathway using the BG1 cell line (AID 743079). Note: nearly all actives have a fitted effect of over 20% in size. To be noted: BG1Luc4E2 cells, ERE-luciferase agonist, 22 h; at 70.3 µM (top of the series).
A short description of assay [6]: qHTS assay to identify small molecule antagonists of the estrogen receptor alpha (ER-alpha) signaling pathway using the BG1 cell line (AID 743080; calls by dose curve;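 note: BG1 cells stimulated with 17beta-estradiol alongside compound; nearly all actives have a fitted effect of over 25% in size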). In short, it runs like this:
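After 5 days in phenol-red-free 10% charcoal-stripped FBS medium, BG1-Luc-4E2 cells were seeded, left 24 h at 37 C, co-treated with compounds and 17beta-estradiol for 21.5 h, then assayed for viability and luciferase.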

Assay [7] in a line: qHTS assay to identify small molecule antagonists of the estrogen receptor alpha (ER-alpha) signaling pathway using the BG1 cell line - cell viability counter screen (AID 743081).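 Note: compound given together with 17beta-estradiol as the ER stimulus; nearly all actives have a fitted effect of over 45% in size.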
Another assay has as its target Aromatase (Homo sapiens) (UniProt P11511). The assay is described as follows: qHTS assay to identify aromatase inhibitors (AID 743083). Note: nearly all actives have a fitted effect of over 55% in size.
A short description of assay [8]: qHTS assay to identify aromatase inhibitors - cell viability counter screen (AID 743084).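 Note: cells stimulated with testosterone during compound exposure; nearly all actives have a fitted effect of over 55% in size.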
Assay [9] addresses Aryl hydrocarbon receptor (Homo sapiens) (UniProt P35869). The assay is described as follows: qHTS assay to identify small molecule that activate the aryl hydrocarbon receptor (AhR) signaling pathway (AID 743085).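 Note: HG2L7.5c1 human HepG2 liver cells with stably integrated DRE-driven firefly reporter; nearly all actives have a fitted effect of over 15% in size.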 In short, it runs like this: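 Measured in HG2L7.5c1 cells: CellTiter-Fluor signal (30 min incubation, 37C) for viability, then luciferase luminescence (30 min, room temperature). Compound contact time was 24 h at 37C, following a 5 h pre-incubation.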

Assay [10] can be described thus: qHTS assay to identify small molecule that activate the aryl hydrocarbon receptor (AhR) signaling pathway - cell viability counter screen (AID 743086).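 Note: HepG2 liver cells carrying the AhR DRE luciferase reporter; nearly all actives have a fitted effect of over 45% in size.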 In short, it runs like this:
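HepG2-AhR-luc (HG2L7.5c1) cells, 4000/well, were preincubated 5 h at 37C, exposed to compound in qHTS format for 24 hr at 37C, then given CellTiter-Fluor for 30 min; viability was read as fluorescence in the reporter wells.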

In assay [11] the target is Peroxisome proliferator-activated receptor gamma (Homo sapiens) (UniProt P37231). The assay is described as follows: qHTS assay to identify small molecule agonists of the peroxisome proliferator-activated receptor gamma (PPARg) signaling pathway (AID 743094; active = well fitted activation curve with a large enough effect in the signal ratio in the repeat runs, not every such curve was filed as active; the % refers to the signal ratio). In short, it runs like this: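 GeneBLAzer PPARg UAS-bla HEK293H cells carrying a stably integrated beta-lactamase reporter were pre-incubated 5 h at 37C, then exposed to compounds in DMSO for 17 h at 37C; LiveBLAzer B/G FRET substrate was added for 1 h at room temperature and fluorescence read.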
Chain of Peroxisome proliferator-activated receptor gamma (Homo sapiens) (P37231 whole entry, looked up): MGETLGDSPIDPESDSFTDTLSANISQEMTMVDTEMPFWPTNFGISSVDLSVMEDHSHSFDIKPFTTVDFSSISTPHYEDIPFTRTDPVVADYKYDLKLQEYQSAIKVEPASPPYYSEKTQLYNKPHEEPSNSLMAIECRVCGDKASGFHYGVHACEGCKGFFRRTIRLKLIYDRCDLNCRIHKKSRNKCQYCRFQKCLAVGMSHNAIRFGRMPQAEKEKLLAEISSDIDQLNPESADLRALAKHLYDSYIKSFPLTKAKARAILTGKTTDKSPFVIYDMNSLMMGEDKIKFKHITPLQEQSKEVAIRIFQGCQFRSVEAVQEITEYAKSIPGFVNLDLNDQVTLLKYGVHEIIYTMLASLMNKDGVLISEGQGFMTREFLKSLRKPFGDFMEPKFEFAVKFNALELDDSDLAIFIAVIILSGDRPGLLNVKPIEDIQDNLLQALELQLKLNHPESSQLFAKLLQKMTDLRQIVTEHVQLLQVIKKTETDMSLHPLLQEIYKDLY

For assay [12] the target is unchanged. The assay is described as follows: qHTS assay to identify small molecule antagonists of the peroxisome proliferator-activated receptor gamma (PPARg) signaling pathway (AID 743191; calls by dose curve; note: nearly all actives have a fitted effect of over 30% in size). A digest of the protocol:
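GeneBLAzer PPARg UAS-bla HEK293H cells carrying a UAS-driven beta-lactamase reporter were plated at 3000 cells/well, preincubated 5 h at 37C, then given compound for 17 h at 37C; LiveBLAzer B/G FRET substrate was read after 1 h at room temperature.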

The nature of assay [13]: qHTS assay for small molecule agonists of the antioxidant response element (ARE) signaling pathway (AID 743202; active = well fitted activation curve with a large enough effect in the signal ratio in the repeat runs, not every such curve was filed as active; the % refers to the signal ratio; note: potency is the fitted concentration of half-maximal effect). In short, it runs like this:
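Compounds delivered in DMSO to ARE-bla HepG2 cells (2,000 cells/well, pre-incubated 5 h) and left 16 h at 37 C. LiveBLAzer B/G FRET substrate then added for 2 h at RT before fluorescence reading.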

Assay [14] is described as follows: qHTS assay for small molecule activators of the heat shock response signaling pathway - cell viability counter screen (AID 743209). Note: nearly all actives have a fitted effect of over 50% in size. In short, it runs like this:
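CellSensor HSE-bla HeLa cells, plated overnight at 37 C/5% CO2, were exposed to compounds in DMSO for 5 h at 37 C. Viability was then read in the same wells by CellTiter-Glo luminescence after 30 min at room temperature.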

A short description of assay [15]: qHTS assay for small molecule activators of the heat shock response signaling pathway (AID 743210; active = well fitted activation curve with a large enough effect in the signal ratio in the repeat runs, with a control signal flat, not every such curve was filed as active; the % refers to the signal ratio;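 note: HeLa cells with beta-lactamase reporter driven by heat shock elements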). A digest of the protocol: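 Reporter gene assay: HeLa cells stably bearing an HSE-bla construct, compound treatment 5 h at 37 C, LiveBLAzer substrate 2.5 h at RT, fluorescence intensity.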
A short description of assay [16]: qHTS assay to identify small molecule agonists of the peroxisome proliferator-activated receptor delta (PPARd) signaling pathway - cell viability counter screen (AID 743211). Note: nearly all actives have a fitted effect of over 55% in size. A digest of the protocol: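 Following 5 h plating at 37 C and 5% CO2, PPARd UAS-bla HEK293H cells took up test compounds for 17 h. Viability was quantified by luminescence 30 min after CellTiter-Glo addition at room temperature.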

Assay [17] in a line: qHTS assay to identify small molecule antagonists of the estrogen receptor alpha (ER-alpha) signaling pathway - cell viability counter screen (AID 743074; calls by dose curve;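 note: HEK293 cells carrying ER-alpha-UAS-bla reporter stimulated with 17beta-estradiol; nearly all actives have a fitted effect of over 45% in size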).
Assay [18] is described as follows: qHTS assay for small molecule agonists of the antioxidant response element (ARE) signaling pathway - cell viability counter screen (AID 743203; calls by dose curve; note: nearly all actives have a fitted effect of over 55% in size). In short, it runs like this: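 CellSensor ARE-bla HepG2 cells, 2,000 per well, rested 5 hrs at 37C/5% CO2, then exposed to compound in DMSO for 16 hrs; viability read as CellTiter-Glo luminescence after 30 min at room temperature, in the reporter wells.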

Assay [19] can be described thus: qHTS assay to identify small molecule antagonists of the peroxisome proliferator-activated receptor gamma (PPARg) signaling pathway - cell viability counter screen (AID 743194). Note: nearly all actives have a fitted effect of over 55% in size. As to conditions: Potency: co-treated with 50 nM rosiglitazone. A digest of the protocol: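 PPARg-UAS-bla HEK293H cells were plated, rested 5 h at 37 C, then treated with compounds plus rosiglitazone (50 nM final) for 17 h at 37 C; viability was then read by CellTiter-Glo luminescence after 30 min at room temperature.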

Inconclusive results are not listed. Unmarked numbers belong to inactive results. Activity calls are given as the source filed them. Unless noted, calls come from the whole dose curve; as a rule, active = well fitted curve in the direction sought with a large enough effect in the repeat runs; inconclusive = weak or mixed curves; inactive = no such curve, though single readings can be large; an effect the other way counts as inactive or inconclusive.
% is set by controls: 0 for no effect and ±100 for the full control effect.

Chain of Aryl hydrocarbon receptor (Homo sapiens) (P35869 whole entry, looked up): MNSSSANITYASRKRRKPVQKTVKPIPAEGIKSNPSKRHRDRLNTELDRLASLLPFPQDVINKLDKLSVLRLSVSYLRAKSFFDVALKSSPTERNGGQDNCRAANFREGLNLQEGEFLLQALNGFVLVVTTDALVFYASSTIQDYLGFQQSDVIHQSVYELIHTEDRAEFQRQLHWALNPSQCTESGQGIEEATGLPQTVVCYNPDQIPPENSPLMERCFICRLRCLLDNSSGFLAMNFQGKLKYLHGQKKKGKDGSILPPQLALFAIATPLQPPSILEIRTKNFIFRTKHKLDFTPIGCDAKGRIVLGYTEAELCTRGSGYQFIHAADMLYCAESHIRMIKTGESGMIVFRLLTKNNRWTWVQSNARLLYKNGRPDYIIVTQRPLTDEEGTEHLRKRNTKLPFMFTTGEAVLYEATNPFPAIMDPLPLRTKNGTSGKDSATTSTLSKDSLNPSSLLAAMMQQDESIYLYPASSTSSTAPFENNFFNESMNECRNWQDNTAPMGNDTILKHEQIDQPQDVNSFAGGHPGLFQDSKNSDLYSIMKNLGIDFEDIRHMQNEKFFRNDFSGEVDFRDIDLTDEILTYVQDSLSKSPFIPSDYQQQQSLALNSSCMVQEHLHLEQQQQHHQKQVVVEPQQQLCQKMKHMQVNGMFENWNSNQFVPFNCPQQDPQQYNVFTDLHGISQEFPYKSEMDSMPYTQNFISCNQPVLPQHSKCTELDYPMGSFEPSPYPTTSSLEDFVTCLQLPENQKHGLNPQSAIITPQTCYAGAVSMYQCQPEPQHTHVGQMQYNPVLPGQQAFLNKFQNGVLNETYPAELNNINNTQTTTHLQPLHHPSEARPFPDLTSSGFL
Chain of Aromatase (Homo sapiens) (P11511 whole entry, looked up): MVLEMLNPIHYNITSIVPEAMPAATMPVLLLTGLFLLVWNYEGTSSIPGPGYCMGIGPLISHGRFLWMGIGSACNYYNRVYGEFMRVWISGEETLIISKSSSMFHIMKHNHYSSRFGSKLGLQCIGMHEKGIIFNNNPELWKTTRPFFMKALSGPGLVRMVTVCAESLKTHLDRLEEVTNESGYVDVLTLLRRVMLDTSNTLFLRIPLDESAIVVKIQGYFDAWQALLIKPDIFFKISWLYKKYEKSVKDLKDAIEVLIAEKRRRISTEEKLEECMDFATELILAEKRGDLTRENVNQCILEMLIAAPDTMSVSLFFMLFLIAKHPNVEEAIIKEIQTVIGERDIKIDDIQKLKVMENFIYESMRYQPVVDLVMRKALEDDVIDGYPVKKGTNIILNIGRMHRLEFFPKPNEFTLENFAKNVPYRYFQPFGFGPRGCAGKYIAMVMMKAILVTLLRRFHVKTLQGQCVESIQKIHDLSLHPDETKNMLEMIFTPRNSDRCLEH

In the case of `CC(Cl)(Cl)[N+](=O)[O-]`, the Potency entry in assay [1], in [2], in assay [3], in [4], in [6] and in assay [7] was “inactive” throughout. Moreover, the Potency result (in the assay with Aromatase (Homo sapiens); in assay [8]; in assay [9]; in assay [12]; in [13]; in assay [14]) was “inactive” each time. The Potency entry in [16] was “inactive”. In addition, the activation in assay [5] was -5.99%. Also, the molecule was classed as inactive in assay [10], in [11] and in [15].

Take `OC(c1ccc(F)cc1)(c1cncnc1)c1ccccc1Cl` (stereo unspecified): the Potency entry in assay [1], in [2], in assay [3], in assay [6], in [7] and in assay [8] was “inactive” each time. Further, the Potency result in [18], in assay [14] and in assay [16] was “inactive” throughout. The molecule was classed as inactive in assay [17], in assay [10], in [11] and in assay [15]. For the same molecule, in [4], the Potency was 49 µM [activator] (active).

Turning to `O=C1c2ccccc2C(=O)c2ccccc21`, the Potency entry (in [1]; in [2]; in assay [3]; in [4]; in the assay with Aromatase (Homo sapiens); in assay [8]) was “inactive” in each case. Further, the Potency entry in assay [9], in assay [12], in [19], in assay [13], in [18] and in [14] was “inactive” throughout. For the same molecule, the Potency result in [16] was “inactive”. Also, the molecule was called inactive in assay [17], in assay [10], in assay [11] and in assay [15].

On to `O=S(=O)(O)C(F)(F)C(F)(F)C(F)(F)C(F)(F)C(F)(F)C(F)(F)F`, for which the Potency result in assay [1], in assay [2], in [3], in assay [4], in [6] and in [7] was “inactive” each time. For the same molecule, the Potency result (with Aromatase (Homo sapiens); in assay [9]; in [12]; in [18]; in [14]; in assay [16]) was “inactive” throughout. Besides, the activation in assay [5] is -0.729%. Also, the molecule was called inactive in assay [10], in assay [11] and in [15].

Regarding `CCSC(=O)N(CC)C1CCCCC1`, the Potency entry in assay [1], in assay [2], in assay [3], in [4], in assay [6] and in assay [7] was “inactive” in each case. Moreover, the Potency result (with Aromatase (Homo sapiens); in assay [8]; in [9]; in assay [19]; in assay [13]; in assay [18]) was “inactive” throughout. Further, the Potency result in [14] and in assay [16] was “inactive” in each case. In addition, the result in [17], in assay [10], in assay [11] and in assay [15] was inactive.

For `NC(=O)c1cc([N+](=O)[O-])cc([N+](=O)[O-])c1`, the Potency entry in assay [1], in [2], in assay [3], in assay [4], in [6] and in assay [7] was “inactive” each time. Also, the Potency entry (with Aromatase (Homo sapiens); in [8]; in assay [9]; in [12]; in assay [19]; in [18]) was “inactive” each time. Also, the Potency entry in assay [16] is “inactive”. Also, the molecule was called inactive in assay [17], in assay [10], in assay [11] and in [15]. The Potency in [13] is 23.7 µM (active).

With `CCCCOC(=O)[C@@H](C)Oc1ccc(Oc2ccc(C#N)cc2F)cc1`, the Potency entry (in assay [1]; in assay [2]; in [4]; in assay [6]; in [7]; in the assay with Aromatase (Homo sapiens)) was “inactive” in each case. The Potency result in assay [8], in assay [9], in assay [19], in [14] and in assay [16] was “inactive” throughout. Besides, the result in [17], in assay [10], in assay [11] and in assay [15] was inactive. Moreover, in assay [5], the activation is -4.38%.
